Measurements from PubChem BioAssay AID588342 (National Center for Advancing Translational Sciences (NCATS), 2011).
Out of some 360,000 compounds screened, about 25,000 (6.9%) were called active. Roughly 9% stayed inconclusive and do not appear here. Calls come from the whole dose curve; as a rule, active = well fitted inhibition curve with a large enough effect; inconclusive = small, poorly fitted or top-dose-only effect; inactive = flat fitted curve, though single readings scatter. The full list was thinned out, with actives kept by preference.
Note: nearly all actives have a fitted effect of over 55% in size.
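Throughout, for activity change, negative = inhibition: plate controls were vehicle for no effect and reference inhibitor for full effect.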

These molecules were tested against Luciferin 4-monooxygenase (Photinus pyralis) (UniProt P08659) (assay: qHTS profiling assay for firefly luciferase inhibitor/activator using purifed enzyme and Km concentrations of substrates (counterscreen for miR-21 project)). Settings: purified FLuc, luminescence inhibition; series mostly up to 57.5 µM; activity change, negative = inhibition: at the top concentration.
Luciferin 4-monooxygenase (Photinus pyralis), sequence (P08659 whole entry, looked up): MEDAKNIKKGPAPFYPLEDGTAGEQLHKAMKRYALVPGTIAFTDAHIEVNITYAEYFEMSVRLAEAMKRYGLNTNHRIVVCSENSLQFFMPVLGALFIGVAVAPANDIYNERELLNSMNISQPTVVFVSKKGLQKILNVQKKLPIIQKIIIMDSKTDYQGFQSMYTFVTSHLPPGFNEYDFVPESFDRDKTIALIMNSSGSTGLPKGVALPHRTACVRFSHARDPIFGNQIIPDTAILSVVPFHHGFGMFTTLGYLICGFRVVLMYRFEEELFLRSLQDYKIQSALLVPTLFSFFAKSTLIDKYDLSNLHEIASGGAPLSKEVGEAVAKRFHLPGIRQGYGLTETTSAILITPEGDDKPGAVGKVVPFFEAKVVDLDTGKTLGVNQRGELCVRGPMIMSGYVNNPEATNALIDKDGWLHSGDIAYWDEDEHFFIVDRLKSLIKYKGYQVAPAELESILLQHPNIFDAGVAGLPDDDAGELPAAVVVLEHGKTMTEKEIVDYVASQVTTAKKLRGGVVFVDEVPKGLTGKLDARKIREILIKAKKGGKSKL
Description: MLPCN Grant: 1 R21 NS059478-01 (miR-21 grant) Assay Provider: NCGC NCGC Assay Overview: Firefly (Photinus pyralis) luciferase is one of the most commonly used transcriptional reporters for a number of reasons. It is considered one of the more dynamically responsive reporters -that is, responsive to changes in reporter transcription - as it requires no post-translational modifications and is enzymatically active directly after protein synthesis (Wood, 1998). Additionally, the half-life of the luciferase protein is short relative to other reporter-gene products (Wood, 1995). Whereas reporters with long half-lives potentially allow for increased signal due to accumulation of reporter-gene product, once accumulated in the cell, dynamic changes in reporter-gene expression may be difficult to detect(Fan and Wood, 2007; Almond et al., 2004). It has been shown that wild-type P. pyralis luciferase has a half-life of approximately […] hours in mammalian cells (Thompson et al., 1991). Firefly luciferase reporter-gene assays are also generally considered one of the most sensitive assay types (Wood, 1995; Wood, 1998). Although light produced in a bioluminescence reaction is of lower intensity than that produced during fluorescence emission, this is offset by little to no background light inherent to luminescent assays. Thus the luciferase reporter can be expressed at much lower levels than fluorescent proteins while still providing robust signal. # However, it was initially observed, in 1991, by Thompson et al., that compounds that resemble the substrates of firefly luciferase (FLuc) can act as competitive inhibitors of the enzyme, and that these compounds, upon interaction with luciferase in the cell, can actually stabilize the protein and increase its half-life. Accumulated intracellular FLuc protein can be measured as an increase in luminescence signal, upon addition of detection reagents (which contain high concentrations of FLuc substrates) commonly used in high-throughput screening. In cell-based reporter gene assays that use FLuc as the reporter gene to quantitate the potential influence of a given compound against the target biology, this apparent increase in luminescence can mistakenly be interpreted as identification of a compound that is active against the target of interest. This is the case for the miR-21 FLuc reporter gene assay used to identify inhibitors of the miR-21 pathway (PubChem AID 2289) - compounds of interest will inhibit miR-21 biogenesis/expression or activity, and are identified by causing an increase in luminescence, due to increased FLuc translation. However, FLuc inhibitory compounds that stabilize the FLuc protein will give an identical read-out, making it difficult to distinguish compounds that are active against the target from those active against FLuc. Previous profiling work to determine the prevalence of compounds that affect FLuc enzymatic activity (PubChem AID 411) identified that ~3% of the MLSMR library (then at ~72K) inhibited FLuc. […] Since the MLSMR had grown to ~350K compounds, and since it was expected that a significant percentage of compounds found active in the miR-21 FLuc assay would be FLuc inhibitors, the library was screened for activity against FLuc using a biochemical assay of purified FLuc and KM concentrations of FLuc substrates (D-luciferin and ATP).
NCGC Assay Protocol Summary: Reagents: 50mM Tris acetate, pH 7.5; 10mM Mg acetate; 10uM D-luciferin (Sigma #L9504); 10uM ATP; 0.01% Tween-20; 0.05% BSA; 10nM P. pyralis luciferase (Sigma #L9506) Control compounds used were two known firefly luciferase inhibitors (compounds (2) and (5) in Auld et al., 2010), and DMSO. […]
With `CC(=O)N1CCc2cc(S(=O)(=O)NC(Cc3ccccc3)C(=O)NCc3ccc(C)cc3)ccc21` (configuration not stated) the “activity change, negative = inhibition” value was -11.7% (inactive). In the case of `O=C(O)c1ccc(Cn2c(SCc3ccc(F)cc3)nc3ccncc32)cc1`, the Potency is reported as 16.9 µM (active). In the case of `COc1ccc(NC(=O)c2cnc(NS(=O)(=O)c3ccccc3)nc2)cc1`, the “activity change, negative = inhibition” value is reported as 0.658% (inactive). `O=S(=O)(O)Oc1c[nH]c2ccccc12` was tested, and the Potency was 12 µM (active). With `CC(=O)Oc1ccc(N(C(C)=O)S(=O)(=O)c2ccc3ccccc3c2)cc1Br` the “activity change, negative = inhibition” value was -10.9% (inactive). With `COc1ccc2c(c1)c(=O)c(S(=O)(=O)c1ccc(F)cc1)cn2CC(=O)Nc1ccc(C)cc1C` the “activity change, negative = inhibition” value was -2.97% (inactive). With `Cc1ccc(-c2nn(-c3ccccc3)cc2C(=O)Nc2cccc(S(=O)(=O)N3CCOCC3)c2)cc1` the “activity change, negative = inhibition” value was -3.14% (inactive). For `CC(=O)Nc1ccc(S(=O)(=O)N(C)CC(=O)NCCC2=CCCCC2)cc1`, the “activity change, negative = inhibition” value was 2.77% (inactive). With `CC(=O)N1CCCc2ccc(NS(=O)(=O)c3ccc(F)cc3F)cc21` the “activity change, negative = inhibition” value was -3.32% (inactive). `O=C1/C(=C\Nc2ccccc2)CCN1c1ncccn1` was tested, and the Potency was 23.9 µM (active). In the case of `Cc1cccc(OCCC(=O)Nc2ccccc2C(N)=O)c1`, the “activity change, negative = inhibition” value is reported as -0.608% (inactive). In the case of `CN(C)c1ccc(/C=N/NC(=O)C(O)c2ccc(Br)cc2)cc1` (configuration not stated), the “activity change, negative = inhibition” value is reported as -17.4% (inactive). `CCc1ccc(CNC(=O)C2CCCN(c3nc4ccccc4o3)C2)cc1` (configuration not stated) was tested, and the “activity change, negative = inhibition” value was 3.01% (inactive). In the case of `CC1CCCC(NC(=O)COC(=O)[C@@H]2CC(O)CN2S(=O)(=O)c2ccc3c(c2)OCCO3)C1C` (some centres not stated), the “activity change, negative = inhibition” value is reported as -0.286% (inactive). In the case of `CCOC(=O)c1cc2c(=O)n3ccccc3nc2n(CC2CCCO2)c1=NC(=O)c1ccccc1F` (configuration not stated), the “activity change, negative = inhibition” value is reported as -1.04% (inactive). `CCS(=O)(=O)n1nc(-c2ccccc2)nc1SCc1ccccc1` was tested, and the Potency was 10.7 µM (active). In the case of `Cc1ccsc1C(=O)OCC(=O)Nc1cccc(F)c1`, the “activity change, negative = inhibition” value is reported as -19.3% (inactive). `Cc1ccc(C(=O)Nc2ccn(C)n2)cc1` was tested, and the “activity change, negative = inhibition” value was 10.3% (inactive). In the case of `CC(NC(=O)c1cc2c(=O)n3ccccc3nc2n(C(C)C)c1=N)c1ccccc1` (configuration not stated), the “activity change, negative = inhibition” value is reported as -4.62% (inactive). For `COc1ccc(CNc2nc(-c3ccc(Cl)cc3)cc(C(F)(F)F)n2)cc1`, the “activity change, negative = inhibition” value was -3.26% (inactive). For `CCc1ccc(-n2nc(C)c3c(C)cc(=O)n(CC(=O)Nc4ccc(F)cc4C)c32)cc1`, the “activity change, negative = inhibition” value was 1.92% (inactive). In the case of `COC(=O)C(C)Oc1ccc2c(c1)O/C(=C\c1cccc(Br)c1)C2=O` (configuration not stated), the “activity change, negative = inhibition” value is reported as -19.3% (inactive). `Cc1cccc(OCC(=O)Nc2ccccc2F)c1` was tested, and the Potency was 21.3 µM (active). In the case of `COc1ccc(C(=O)NCc2ccc(Cl)cc2)cc1S(=O)(=O)N1CCCC1`, the “activity change, negative = inhibition” value is reported as -5.91% (inactive). For `COc1ccc(CCNC(=O)c2ccc3c(c2)sc2nc(-c4ccc(C)cc4)cn23)cc1OC`, the “activity change, negative = inhibition” value was -0.481% (inactive). In the case of `CS(=O)(=O)N1CCN(C(=O)Cc2ccccc2)CC1`, the “activity change, negative = inhibition” value is reported as 3.89% (inactive). In the case of `CCCN(CCC)CCCNC(=O)Cn1ncc2c3ccccc3n(Cc3ccccc3)c2c1=O`, the “activity change, negative = inhibition” value is reported as 1.1% (inactive). For `COc1ccc(Nc2nc(-c3cccnc3)nc3ccccc23)cn1`, the “activity change, negative = inhibition” value was 4.78% (inactive). `Cc1ccc(CNC(=O)c2cccc3c2C(=O)c2ccc(N4CCC(C)CC4)cc2S3(=O)=O)cc1` was tested, and the “activity change, negative = inhibition” value was -46.4% (inactive). With `COc1ccc(S(=O)(=O)n2cnc3ccccc32)c(C)c1` the “activity change, negative = inhibition” value was 4.47% (inactive). In the case of `CCCCc1cc(=O)oc2c(C)c(OCC(=O)N3CCC(C(N)=O)CC3)ccc12`, the “activity change, negative = inhibition” value is reported as 6.74% (inactive). With `O=C(OCC(=O)N1CCCC1)c1ccc(Cl)nc1` the “activity change, negative = inhibition” value was 2.43% (inactive).
